Results as given in PubChem BioAssay (Tox21).
Records with an inconclusive call do not appear. A call without a number means that no potency is given here. Calls of active or inactive are those of the source. Unless noted, calls come from the whole dose curve.

Assays:
[1] = Nuclear factor erythroid 2-related factor 2/antioxidant responsive element (Nrf2/ARE) small molecule agonists: qHTS cell viability counter screen in human keratinocytes (AID 1919968; active = well fitted curve in the direction sought with a large enough effect in the repeat runs; an effect the other way counts as inactive or inconclusive; note: nearly all actives have a fitted effect of over 55% in size)
Outline: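 Seed 1,500 KeratinoSens cells per well, then incubate 5 h at 37 C/5% CO2. Add compounds in DMSO and incubate 23 h. Add CellTiter-Fluor, wait 1 h and read fluorescence.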

[2] = Nuclear factor erythroid 2-related factor 2/antioxidant responsive element (Nrf2/ARE) small molecule agonists: luciferase reporter gene qHTS assay in human keratinocytes (AID 1919969); note: nearly all actives have a fitted effect of over 35% in size
[3] = molecular target: Gonadotropin-releasing hormone receptor (Homo sapiens) (UniProt P30968); test: Human gonadotropin-releasing hormone receptor (GnRHR) small molecule agonists, calcium flux assay in GnRHR-HEK293 cells (AID 1920063); note: nearly all actives have a fitted effect of over 35% in size
Outline: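 Cells: HEK293 stably expressing human GnRHR. Steps: overnight (18 h) culture, 1 h calcium dye loading at 37 C, compound addition, kinetic fluorescence read at 480/540 nm. Each compound tested at 15 concentrations in triplicate.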

[4] = molecular target: KiSS-1 receptor (Homo sapiens) (UniProt Q969F8); test: Human kisspeptin (KISS1R) small molecule agonists, calcium flux assay in KISS1R-HEK293 cells (AID 1920064; active = well fitted curve in the direction sought with a large enough effect in the repeat runs; an effect the other way counts as inactive or inconclusive)
Outline: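 Cells plated and incubated 18 h; dye added, 1 h at 37 C; compounds in DMSO pinned in; signal read at 480/540 nm every second for 3 min. Each compound tested at 15 concentrations in triplicate.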

[5] = G protein-coupled receptor (GPCR) small molecule agonists, calcium flux assay: HEK293 wild type cell line counter screen (AID 1920065)
Outline: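 Counter-screen of the Tox21 10K library for non-specific calcium release: dye-loaded cells received compounds in DMSO and were monitored by kinetic fluorescence (480/540 nm, 3 min). Fifteen concentrations, run in triplicate.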

[6] = p53 small molecule agonists, cell-based qHTS assay with human liver microsomes (AID 1963577)
Outline: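 Fluorescence of the beta-lactamase reporter in p53RE-bla cells, detected with LiveBLAzer substrate (2 h, room temperature, dark), served as the read-out after 16 h compound exposure at 37 C with human liver microsomes and NADPH, each 0.5 mg/mL final.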

[7] = p53 small molecule agonists, cell-based qHTS assay with rat liver microsomes (AID 1963578)
Outline: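 Cells carrying a p53 response element–beta-lactamase reporter were plated and rested 5 h, then dosed with compound in DMSO plus rat liver microsomes and NADPH, each at 0.5 mg/mL final. After 16 h at 37 C, LiveBLAzer substrate was added for 2 h.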

[8] = p53 small molecule agonists, cell-based qHTS assay with human liver microsomes: qHTS cell viability counter screen (AID 1963579); note: nearly all actives have a fitted effect of over 45% in size
Outline: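 Cytotoxicity counter screen: p53RE-bla, 4,000 cells/well; 5 h settle, 37 C/5% CO2; cpd + HLM 0.5 mg/mL + NADPH 0.5 mg/mL (final); 16 h, 37 C; CellTiter-Glo, 30 min RT, luminescence.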

[9] = p53 small molecule agonists, cell-based qHTS assay with rat liver microsomes: qHTS cell viability counter screen (AID 1963580); note: nearly all actives have a fitted effect of over 45% in size
Outline: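 Intracellular ATP, by CellTiter-Glo luminescence, defines viability. HCT-116 p53RE-bla cells, 4,000 per well, were compound-treated in the presence of rat liver microsomes and NADPH for 16 h at 37 C.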

[10] = p53 small molecule agonists, cell-based qHTS assay: qHTS cell viability counter screen (AID 1963581); note: nearly all actives have a fitted effect of over 45% in size
Outline: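 Cells: HCT-116 with p53 response element-driven beta-lactamase. Treatment: 16 h, 37 C, compounds in DMSO. Read: CellTiter-Glo luminescence after 30 min RT.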

[11] = p53 small molecule agonists, cell-based qHTS assay (AID 1963582; active = well fitted activation curve with a large enough effect in the signal ratio in the repeat runs, not every such curve was filed as active; the % refers to the signal ratio)
Outline: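 Quantitative HTS in p53RE-bla cells: after a 5 h settling period, compounds delivered in DMSO were left on cells for 16 h at 37 C, and reporter induction was measured as fluorescence following 2 h substrate loading.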

[12] = molecular target: 5-hydroxytryptamine receptor 2A (Homo sapiens) (UniProt P28223); test: 5-hydroxytryptamine receptor 2A (HTR2A) small molecule antagonists, cell-based qHTS assay (AID 1963586); note: nearly all actives have a fitted effect of over 45% in size
Outline: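 Antagonist-mode intracellular calcium assay: DOI (4 nM) added after 5 min compound pre-incubation at room temperature to dye-loaded HTR2A-CHO cells. Fluorescence followed for 3 min, sampled every second.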

[13] = molecular target: 5-hydroxytryptamine receptor 2A (Homo sapiens) (UniProt P28223); test: 5-hydroxytryptamine receptor 2A (HTR2A) small molecule agonists, cell-based qHTS assay (AID 1963587); note: nearly all actives have a fitted effect of over 30% in size
Outline: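 Kinetic calcium-flux fluorescence (2 min, 1 sec intervals) after compound addition in agonist mode. HTR2A-CHO cells were cultured 18 h, then dye-loaded 1 h at 37 C.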

[14] = molecular target: Muscarinic acetylcholine receptor M1 (Homo sapiens) (UniProt P11229); test: Cholinergic receptor muscarinic 1 (CHRM1) small molecule antagonists, cell-based qHTS assay (AID 1963588); note: nearly all actives have a fitted effect of over 40% in size
Outline: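 CHRM1-CHO calcium-flux assay, antagonist mode. Cells were seeded 18 h, dye-loaded 1 h at 37 C and given compound for 5 min at RT, then acetylcholine was added at 50nM. FDSS fluorescence was read 3 min; 15 concentrations, three runs.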

[15] = molecular target: Muscarinic acetylcholine receptor M1 (Homo sapiens) (UniProt P11229); test: Cholinergic receptor muscarinic 1 (CHRM1) small molecule agonists, cell-based qHTS assay (AID 1963589); note: nearly all actives have a fitted effect of over 35% in size
Outline: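 Agonist-mode qHTS in CHO cells stably carrying human muscarinic M1. Intracellular calcium is tracked by fluorescence every second after compound transfer; each compound runs at 15 concentrations in three independent runs.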

[16] = cAMP Responsive Elements (CRE) small molecule agonists, cell-based qHTS assay (AID 1963590)
Outline: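 Agonist mode qHTS in CRE-bla HEK 293T cells: compounds dosed from DMSO for 3 h at 37 C/5% CO2, followed by LiveBLAzer B/G FRET substrate for 2 h at room temperature.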

[17] = molecular target: Beta-2 adrenergic receptor (Homo sapiens) (UniProt P07550); test: Adrenergic beta2 receptor (ADRB2) small molecule antagonists, cell-based qHTS assay (AID 1963592); note: nearly all actives have a fitted effect of over 50% in size; note: potency is the fitted concentration of half-maximal effect
Outline: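 Cells (CHO, stable ADRB2 overexpression) incubated 18-20hr at 37C; compounds added from DMSO; agonist mix (1nM isoproterenol, 100uM IBMX, 25uM Ro-20-1724) added; 0.5hr RT; d2-cAMP and anti-cAMP-cryptate added; 1hr RT; 665/615 nm read.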

[18] = molecular target: D(2) dopamine receptor (Homo sapiens) (UniProt P14416); test: Dopamine D2 receptor (DRD2) small molecule agonists, cell-based qHTS assay (AID 1963594); note: nearly all actives have a fitted effect of over 35% in size
Outline: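 cAMP accumulation in DRD2-HEK293 cells measured by HTRF after 1 h detection; compounds added 10 min before NKH477 (200nM […]) forskolin-analogue stimulation, 30 min at room temperature, with Ro20-1724 present at 0.1 mM final.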

[19] = molecular target: D(2) dopamine receptor (Homo sapiens) (UniProt P14416); test: Dopamine D2 receptor (DRD2) small molecule antagonists, cell-based qHTS assay (AID 1963595; active = well fitted inhibition curve with a large enough effect in the signal ratio in the repeat runs, with a control signal flat; the % refers to the signal ratio)
Outline: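 Antagonism was scored as restored cAMP in HEK293-DRD2 cells. These cells were stimulated with 200 nM NKH477 and 12 nM quinpirole for 30 min at room temperature, in the presence of 0.1 mM Ro20-1724.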

[20] = cAMP Responsive Elements (CRE) small molecule antagonists, cell-based qHTS assay (AID 1963591; active = well fitted inhibition curve with a large enough effect in the signal ratio in the repeat runs, not every such curve was filed as active; the % refers to the signal ratio)
Outline: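 Antagonist mode: test compounds are co-incubated with the adenylyl cyclase activator NKH477 (0.25 uM final) on CRE-bla HEK293T cells for 3 h at 37 °C, followed by LiveBLAzer substrate loading.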

Sequence of 5-hydroxytryptamine receptor 2A (Homo sapiens) (P28223 whole entry, looked up): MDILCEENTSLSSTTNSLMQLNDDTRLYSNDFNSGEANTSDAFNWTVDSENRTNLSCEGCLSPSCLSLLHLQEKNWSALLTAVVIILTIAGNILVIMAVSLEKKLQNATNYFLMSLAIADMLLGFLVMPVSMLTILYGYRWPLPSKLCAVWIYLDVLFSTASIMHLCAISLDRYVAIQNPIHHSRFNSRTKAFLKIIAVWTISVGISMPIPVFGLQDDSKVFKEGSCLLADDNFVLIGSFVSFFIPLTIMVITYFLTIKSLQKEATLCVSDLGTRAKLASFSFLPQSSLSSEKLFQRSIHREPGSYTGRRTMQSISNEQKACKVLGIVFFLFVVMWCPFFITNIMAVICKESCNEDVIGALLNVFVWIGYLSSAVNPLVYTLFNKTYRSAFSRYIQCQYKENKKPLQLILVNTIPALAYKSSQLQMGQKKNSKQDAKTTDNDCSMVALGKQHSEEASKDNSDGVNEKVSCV
Sequence of KiSS-1 receptor (Homo sapiens) (Q969F8 whole entry, looked up): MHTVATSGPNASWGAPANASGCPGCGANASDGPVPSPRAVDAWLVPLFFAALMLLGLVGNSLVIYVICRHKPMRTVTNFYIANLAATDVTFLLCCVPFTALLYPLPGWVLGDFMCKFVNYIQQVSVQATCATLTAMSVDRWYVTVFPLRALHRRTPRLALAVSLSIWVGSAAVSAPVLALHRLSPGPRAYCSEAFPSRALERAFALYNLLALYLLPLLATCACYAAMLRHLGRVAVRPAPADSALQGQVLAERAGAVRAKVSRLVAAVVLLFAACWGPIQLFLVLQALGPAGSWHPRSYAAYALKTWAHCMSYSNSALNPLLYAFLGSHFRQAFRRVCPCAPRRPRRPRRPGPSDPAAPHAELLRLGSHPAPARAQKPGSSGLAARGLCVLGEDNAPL
Sequence of Beta-2 adrenergic receptor (Homo sapiens) (P07550 whole entry, looked up): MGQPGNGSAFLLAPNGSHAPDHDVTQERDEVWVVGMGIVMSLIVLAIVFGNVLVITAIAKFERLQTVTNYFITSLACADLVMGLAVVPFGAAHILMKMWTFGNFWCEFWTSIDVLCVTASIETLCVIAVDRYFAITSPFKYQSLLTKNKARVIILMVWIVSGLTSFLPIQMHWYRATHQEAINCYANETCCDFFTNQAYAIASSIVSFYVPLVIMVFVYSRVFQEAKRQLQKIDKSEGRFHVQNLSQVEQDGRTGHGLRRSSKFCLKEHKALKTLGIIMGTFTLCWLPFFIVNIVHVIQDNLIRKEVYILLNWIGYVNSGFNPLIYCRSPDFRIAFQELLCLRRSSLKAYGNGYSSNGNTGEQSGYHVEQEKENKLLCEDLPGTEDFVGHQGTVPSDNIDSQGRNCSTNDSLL
Sequence of D(2) dopamine receptor (Homo sapiens) (P14416 whole entry, looked up): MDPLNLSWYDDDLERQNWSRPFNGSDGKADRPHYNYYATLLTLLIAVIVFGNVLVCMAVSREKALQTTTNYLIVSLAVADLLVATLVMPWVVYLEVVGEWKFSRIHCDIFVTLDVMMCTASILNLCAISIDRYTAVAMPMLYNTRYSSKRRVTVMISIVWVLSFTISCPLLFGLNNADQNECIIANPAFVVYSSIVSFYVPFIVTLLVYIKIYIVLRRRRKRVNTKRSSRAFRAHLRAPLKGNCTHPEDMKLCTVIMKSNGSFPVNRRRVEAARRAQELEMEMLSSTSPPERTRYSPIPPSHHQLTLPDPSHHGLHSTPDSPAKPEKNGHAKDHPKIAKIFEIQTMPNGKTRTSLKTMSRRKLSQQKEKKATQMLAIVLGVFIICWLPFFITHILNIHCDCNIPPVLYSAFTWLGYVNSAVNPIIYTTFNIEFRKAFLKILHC
Sequence of Muscarinic acetylcholine receptor M1 (Homo sapiens) (P11229 whole entry, looked up): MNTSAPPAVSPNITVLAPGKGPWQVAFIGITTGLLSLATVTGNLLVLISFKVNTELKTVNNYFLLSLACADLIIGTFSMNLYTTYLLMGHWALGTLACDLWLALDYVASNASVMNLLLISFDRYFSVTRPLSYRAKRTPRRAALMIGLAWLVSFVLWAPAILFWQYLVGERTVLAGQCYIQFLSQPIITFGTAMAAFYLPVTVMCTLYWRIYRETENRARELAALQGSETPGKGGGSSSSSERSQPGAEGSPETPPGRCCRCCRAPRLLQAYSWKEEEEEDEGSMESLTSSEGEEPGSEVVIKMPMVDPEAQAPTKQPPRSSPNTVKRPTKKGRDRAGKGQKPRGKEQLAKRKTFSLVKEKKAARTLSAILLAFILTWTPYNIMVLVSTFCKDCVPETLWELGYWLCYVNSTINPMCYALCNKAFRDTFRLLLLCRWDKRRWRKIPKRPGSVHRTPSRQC
Sequence of Gonadotropin-releasing hormone receptor (Homo sapiens) (P30968 whole entry, looked up): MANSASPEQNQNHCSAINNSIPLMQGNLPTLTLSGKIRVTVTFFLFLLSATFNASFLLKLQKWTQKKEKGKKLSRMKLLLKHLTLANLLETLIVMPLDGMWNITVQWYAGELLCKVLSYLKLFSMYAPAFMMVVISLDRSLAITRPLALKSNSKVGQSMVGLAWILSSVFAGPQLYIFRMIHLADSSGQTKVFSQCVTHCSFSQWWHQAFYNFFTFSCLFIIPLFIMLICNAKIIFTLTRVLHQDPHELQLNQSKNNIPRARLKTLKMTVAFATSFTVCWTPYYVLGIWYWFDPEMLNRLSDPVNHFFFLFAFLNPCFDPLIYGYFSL

Compound | Potency [1] | Potency [2] | Potency [3] | outcome [4] | outcome [5] | Potency [6] | Potency [7] | Potency [8] | Potency [9] | Potency [10] | Potency [11] | Potency [12] | Potency [13] | Potency [14] | Potency [15] | Potency [16] | Potency [17] | Potency [18] | Potency [19] | Potency [20]
Cc1ccc2cccnc2c1 | inactive | inactive | inactive | inactive | inactive | inactive | inactive | inactive | inactive | inactive | inactive | inactive | inactive | inactive | inactive | inactive | inactive | inactive | inactive | 
COc1ccc(OC)c(OC)c1 | inactive | inactive | inactive | inactive | inactive | inactive | inactive | inactive | inactive | inactive | inactive | inactive | inactive | inactive | inactive | inactive | inactive | inactive | inactive | 
O=S(=O)(O)c1ccc(O)c2ncccc12 | inactive | inactive | inactive | inactive | inactive | inactive | inactive | inactive | inactive | inactive | inactive | inactive | inactive | inactive | inactive | inactive | inactive | inactive | inactive | 
O=C(Nc1ccccc1)Nc1ccccc1 | inactive | inactive | inactive | inactive | inactive | inactive | inactive | inactive | inactive | inactive | inactive | inactive | inactive | inactive | inactive | inactive | 68.9 µM (active) |  |  | 
NCC(=O)CCC(=O)O | inactive | inactive | inactive | inactive | inactive | inactive | inactive | inactive | inactive | inactive | inactive | inactive | inactive | inactive | inactive | inactive | inactive | inactive | inactive | 
CC1=CC(=O)CC(C)(C)C1(O)/C=C/C(C)=C\C(=O)O (stereo not given) | inactive | inactive | inactive | inactive | inactive | inactive | inactive | inactive | inactive | inactive | inactive | inactive | inactive | inactive | inactive | inactive | inactive | inactive | inactive | 
CC(C)(C)N(CCO)CCO | inactive | inactive | inactive | inactive | inactive | inactive | inactive | inactive | inactive | inactive | inactive | inactive | inactive | inactive | inactive | inactive |  | inactive | inactive | inactive
SCCCCCCCCS | inactive | inactive | inactive | inactive | inactive | inactive | inactive | inactive | inactive | inactive | inactive | inactive | inactive | inactive | inactive | inactive | inactive | inactive | inactive | 
